# Most compounds without a hit are left out; they make up all but 11% or so of the library.
# HPGD inh: HPGD (human) dehydrogenase inhibition; 150,000 compounds, 4.3% hits; P15428; Potency, µM, for inactives: at the top dose activity change, negative = inhibition, most hits filed as inhibitors; purified HPGD, NADH fluorescence kinetic, PGE2 substrate; AID 894; note: potency is the fitted concentration of half-maximal effect
# Target sequence (P15428 whole entry, looked up): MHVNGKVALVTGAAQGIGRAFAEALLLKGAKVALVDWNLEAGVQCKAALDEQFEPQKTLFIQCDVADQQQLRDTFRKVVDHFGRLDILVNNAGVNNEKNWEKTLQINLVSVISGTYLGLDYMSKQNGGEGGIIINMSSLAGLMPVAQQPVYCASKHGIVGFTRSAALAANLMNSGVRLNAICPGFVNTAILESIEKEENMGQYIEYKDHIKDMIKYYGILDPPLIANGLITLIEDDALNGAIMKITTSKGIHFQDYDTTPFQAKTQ
#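 20 nM HPGD preincubated 15 min at room temperature with compound in 50 mM Tris-HCl pH 8, 0.01% Tween 20. Started with 1 mM NAD+ and 30 uM prostaglandin E2; NADH fluorescence (360/450 nm) read 5 times over 30-s intervals, last minus first.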
# ALDH1A1 inh: ALDH1A1 (human) enzyme inhibition; Purified ALDH1A1, NADH fluorescence, propionaldehyde substrate; Potency, µM (series often up to 75.3 µM), for the others: at the top dose activity, negative = inhibition, usual class: inhibitors; 220,000 compounds, 7.3% hits; AID 1030;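 note: potency is the fitted concentration of half-maximal effect; plate controls were no enzyme wells and a reference inhibitor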
# PNC inhibitor: inhibitors of perinucleolar compartment assembly; 140,000 compounds, 3.1% hits; activity change (PNC), negative = inhibition, % at 10 µM; PC3M PTB-GFP, PNC prevalence imaging, 16 h; stronger effect = lower value;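 active = readout at or below -70, meaning at least 70% loss of cells showing the perinucleolar compartment, a nuclear body marking cancer cells; inconclusive = readout between -30 and a set limit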;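 note: plate controls were DMSO wells for no effect and camptothecin positive control wells for full effect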
#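 Compounds are pinned in duplicate onto adhered PC3M cells stably expressing GFP-tagged PTB and incubated 16 h at 37 C. Cells are then fixed, nuclei stained with Hoechst, and PNC-positive cells counted.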
# * hit, by the source's call; ? = inconclusive; / = no result shown; [ ] = dose if it differs, or a comment. Unless noted, calls come from the whole dose curve; as a rule, active = well fitted inhibition curve with a large enough effect (not every such curve was filed as active); inconclusive = small, poorly fitted or top-dose-only effect, or another doubt; inactive = no such curve, though single readings can be large or run the other way. Unless noted, % is set by controls: 0 for no effect and ±100 for the full control effect.
SMILES,HPGD inh,ALDH1A1 inh,PNC inhibitor
Cc1nc2ccccc2c(=O)n1NC(=O)c1ccccc1Cl,-5.2%,5.1%,8.0
Cc1cc(C)c(NC(=O)COC(=O)c2ccc([N+](=O)[O-])s2)c(C)c1,-3.2%,-1.3%,-27.7
CC(C)CCn1c(=O)c2ccccc2n2c(CN(C)Cc3ccccc3)nnc12,-14.7%,?,20.5
Cc1ccccc1C(=O)Nc1sc2c(c1C(=O)O)CCC2,/,9.0%,/
COc1ccc(NC(=O)CCNS(=O)(=O)c2ccc3c(c2)c(=O)n(C)c(=O)n3C)c(OC)c1,-1.8%,2.1%,10.3
CSC1=NCCN1C(=O)c1ccc(C)cc1,/,-2.9%,/
CCN1C(=O)[C@H]2[C@H]3[C@H](O)[C@H](O)C/C(=N/OC[C@@H](C)[C@H](OCc4ccccc4)C(C)C)[C@@H]3CC[C@@H]2C1=O,/,-1.0%[13.5 µM],/
COc1ccc(NC(=O)COC(=O)C2CC3C=CC2C3)cc1 (centres undefined),/,-10.4%,/
COc1ccnc(CSC(N)=Nc2ccccc2C(F)(F)F)c1,-16.6%,-2.9%,9.8
CC(=O)Nc1sc(NC(=O)c2ccc(Cl)cc2)nc1-c1cccs1,-19.4%,-8.6%,24.2
COCCn1c(SCC(=O)Nc2cc(C)cc(C)c2)nnc1C(C)C,-15.2%,?,-18.8
O=C(NCc1ccccc1)c1ccc(CN(c2ccccn2)S(=O)(=O)c2ccccc2)cc1,?,?,11.4
COCCOC(=O)C1=C(C)NC(=O)N(C(C)=O)C1c1ccc(Cl)cc1 (centres undefined),-10.0%,-7.1%,-7.4
CC1CCc2c(sc3nc(CN4CCN(S(=O)(=O)c5ccccc5[N+](=O)[O-])CC4)[nH]c(=O)c23)C1 (centres undefined),-9.1%,1.5%,-25.2
CCc1ccc(CN2CCC(CO)(CC3CCCCO3)CC2)o1 (centres undefined),/,8.91µM*,/
CC(C)CCCC(C)C1CCC2C3CC=C4CC(O)CCC4(C)C3CCC12C (centres undefined),0.0%,9.5%,/
Cc1cc2c(nc1C)CCCCN2C[C@H](O)CN1CCCc2nc(-c3ccc(Br)cc3)ccc21,/,-1.3%[13.5 µM],/
Cc1cc(C)nc(SCC(=O)Nc2ccc(S(=O)(=O)Nc3onc(C)c3C)cc2)n1,-5.1%,25.5%,35.0
CC(=O)N(CCC(c1ccccc1)c1ccco1)Cc1cccs1 (centres undefined),28.2µM*,1.41µM*,-7.1
COc1cc(C)c(NC(=S)NCCCN2CCOCC2)cc1OC,/,-4.1%,/
CCN(CC)CCCNC(CC(=O)Nc1cccc([N+](=O)[O-])c1)C(=O)O (centres undefined),-10.1%,-3.0%,47.0
CN(C)CCNS(=O)(=O)c1ccc(Cl)cc1,-15.2%,1.5%,-100.0*
CCCN(CCC)C(=O)Cn1c(=O)n(CCCCCC(=O)Nc2ccccc2)c(=O)c2sccc21,-3.8%,7.7%,-9.0
CCC(=O)Oc1ccc(NC(=O)CSCc2ccccc2)cc1,/,1.7%,/
CCOC(=O)c1ccc(NC(=O)COc2ccc(S(=O)(=O)NC(C)CC)cc2)cc1 (centres undefined),-9.9%,-1.5%,-24.6
SMILES,HPGD inh,ALDH1A1 inh,PNC inhibitor
COc1ccc2nc(-c3ccc(N)cc3)[nH]c2c1,?,6.31µM*,31.2
CCOc1cc(CNc2ccc(N3CCOCC3)cc2)cc(Br)c1OCC,-6.9%,?,-113.4*
COCCCNC(=O)Cn1c(=O)n(CCCCCC(=O)NCc2ccc3c(c2)OCO3)c(=O)c2sccc21,/,-9.1%,/
NCC1O[C@@H](O[C@H]2C(O)C(O[C@@H]3C(O[C@H]4OC(CO)C(O)C(O)C4N)C(N)CC(N)[C@H]3O)O[C@@H]2CO)C(N)C(O)C1O (some centres undefined),1.9%,3.7%,/
CCc1nnc(NC(=O)C2CCCCC2)s1,?,25.1µM*,9.2
O=C(NC1CC1)C1=C[C@@H](c2csc3ccccc23)C[C@@H](OCc2ccc(CO)cc2)O1,/,-0.2%,/
COc1ccc(NC(=O)c2cc(C(C)C)on2)c(OC)c1,?,3.98µM*,13.1
CCC(C)n1c(SCc2ccccc2)nc2ccsc2c1=O (centres undefined),-7.6%,5.0%,-12.0
CC(C)CO/N=C1/C[C@@H](O)[C@@H](O)[C@@H]2[C@@H]3C(=O)N(Cc4ccccc4)C(=O)[C@H]3CC[C@@H]12,/,9.3%[13.5 µM],/
CCOC(=O)C1=C(C)C(c2ccc(OC)cc2)NC(=O)N1 (centres undefined),/,3.1%,/
CS(=O)(=O)Oc1ccc2c(c1)O/C(=C\c1cccnc1)C2=O,/,11.2µM*,/
Oc1c(Cl)cc(Cl)cc1/C=N/c1nc(-c2ccc(Cl)cc2)cs1,/,10.0%,/
S=c1[nH]nc(CNc2cccc(Cl)c2)o1,/,31.6µM*,/
CCOc1cccc(OCCn2cnc3ccccc3c2=O)c1,0.9%,-8.2%,-90.7*
c1cncc(CNc2nc(-c3ccoc3)nc3ccccc23)c1,-6.2%,-2.1%,/

# Assay outcomes from PubChem.
